The record followed here is PubChem BioAssay (EPA / NIEHS).

Assay [1] concerns the target Cellular tumor antigen p53 (Homo sapiens) (UniProt P04637). As to the kind of experiment: TOX21_p53_BLA_p3_ratio: Tox21 HCT-116 p53 Agonism Beta-lactamase Assay, Ratio, Phase 3 (AID 2283596). An outline of the steps:
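Cells were seeded at 4000/well, rested 5 h at 37C, then dosed with DMSO compound solutions (217-fold dilution) for 16 h. CCF4-AM substrate was loaded for 2 h at room temperature, and the 460/530 nm emission ratio was fitted for gain of signal versus DMSO.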

For assay [2] the target is unchanged. As to the kind of experiment: TOX21_p53_BLA_p5_ratio: Tox21 HCT-116 p53 Agonism Beta-lactamase Assay, Ratio, Phase 5 (AID 2283599). The gist of the method: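 Beta-lactamase reporter ratio (blue 460 nm over green 530 nm, 405 nm excitation) after 2 h CCF4-AM loading, in HCT-116 cells exposed 16 h at 37 C to compounds pinned at 217-fold dilution. Increases relative to DMSO baseline scored.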

For assay [3] the target is unchanged. As to the kind of experiment: TOX21_p53_BLA_p4_ratio: Tox21 HCT-116 p53 Agonism Beta-lactamase Assay, Ratio, Phase 4 (AID 2283601). The gist of the method: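 Signal is the blue/green (460nm/530nm) ratio of cleaved versus uncleaved CCF4-AM substrate, read after 2 h substrate loading. Cells were HCT116 carrying the p53-responsive beta-lactamase reporter, dosed 16 h at 37C, 5% CO2; CellTiter-Glo measured in parallel.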

Assay [4] is described as follows: TOX21_p53_BLA_p5_viability: Viability Assessment in the Tox21 HCT-116 p53 Agonism Beta-lactamase Assay, Phase 5 (AID 2283600). The gist of the method: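 Luciferase-coupled ATP quantitation of cells treated for 16 h (37C, 5% CO2) with test chemicals delivered in DMSO via a 217-fold dilution; 4000 cells/well; reagent incubated 30 min at room temperature before luminescence reading.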

The nature of assay [5]: Tanguay_ZF_120hpf_MORT_legacy: (Legacy) Oregon State University Tanguay Lab 120 Hour Post-fertilization zebrafish Assay for Mortality (AID 2283633). An outline of the steps:
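Dechorionated Tropical 5D wild-type zebrafish embryos, one per well from 6 hpf, were statically exposed at 28C in the dark until 120 hpf (0.64% DMSO final). Mortality was scored as present/absent by brightfield microscopy, fitted positively versus DMSO.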

Assay [6] can be described thus: Tanguay_ZF_120hpf_AXIS_legacy: (Legacy) Oregon State University Tanguay Lab 120 Hour Post-fertilization zebrafish Assay for Body Axis Malformation (AID 2283635). The gist of the method:
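Tropical 5D wild-type zebrafish embryos, dechorionated with pronase at 4 hpf, were placed singly in wells at 6 hpf and exposed statically to test chemical (0.64% DMSO final) at 28C until 120 hpf, then scored by brightfield for body axis defects.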

A short description of assay [7]: Tanguay_ZF_120hpf_SNOU_legacy: (Legacy) Oregon State University Tanguay Lab 120 Hour Post-fertilization zebrafish Assay for Snout Malformation (AID 2283637). The gist of the method: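 Binary snout-malformation call at 120 hpf in wild-type 5D embryos, chorion removed by pronase, under static exposure from 6 hpf at 28C (0.64% DMSO). Embryos dying by 24 or 120 hpf excluded.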

A short description of assay [8]: TOX21_p53_BLA_p4_viability: Viability Assessment in the Tox21 HCT-116 p53 Agonism Beta-lactamase Assay, Phase 4 (AID 2283597).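 Also: hits lower the luminescence signal meaning cytotoxicity.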 An outline of the steps: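 Cytotoxicity was inferred from loss of CellTiter-Glo luminescence. HCT116 cells had been dosed with compounds after 5 h plating, incubated 16 h at 37C and 5% CO2, and exposed to the CCF4-AM substrate for 2 h.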

Values joined by “and” are separate entries in the source; they are usually repeats but may differ in a detail not shown here. Equal values may be shown once. Records with an inconclusive call do not appear. Active and inactive are the calls of the source. The calls were made as follows: active = hit-call score of the fitted dose curve at least 0.9, where 1 is the maximum; inconclusive = response in the unintended direction; inactive = score below 0.9.

Sequence of Cellular tumor antigen p53 (Homo sapiens) (P04637 whole entry, looked up): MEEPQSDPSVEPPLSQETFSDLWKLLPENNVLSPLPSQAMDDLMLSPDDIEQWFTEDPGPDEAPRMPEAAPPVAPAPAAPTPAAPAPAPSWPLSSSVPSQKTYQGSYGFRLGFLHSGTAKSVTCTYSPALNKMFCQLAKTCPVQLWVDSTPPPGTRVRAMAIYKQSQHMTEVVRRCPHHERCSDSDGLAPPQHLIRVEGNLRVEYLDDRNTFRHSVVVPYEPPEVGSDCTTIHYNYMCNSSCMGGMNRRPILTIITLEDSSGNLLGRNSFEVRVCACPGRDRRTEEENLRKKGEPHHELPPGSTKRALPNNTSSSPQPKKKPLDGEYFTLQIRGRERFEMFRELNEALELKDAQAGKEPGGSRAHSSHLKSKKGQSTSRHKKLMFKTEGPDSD

With `CC(=O)OC(C)c1ccccc1` (stereo not drawn), the result in assay [1], in assay [2] and in assay [3] was inactive.

Regarding `COc1ccc(C(=O)c2ccccc2)c(O)c1`, the outcome in assay [1], in assay [2] and in assay [3] was inactive.

Take `CC(C)=CCCC(C)=CC#N`: the outcome in assay [1], in assay [2] and in assay [3] was inactive.

Turning to `O=C1CCCCCCCCCCC1`, the outcome in assay [1], in assay [4] and in assay [3] was inactive.

In the case of `Clc1cc(Cl)c(Cl)c(Cl)c1Cl`, the result in assay [1], in assay [4] and in assay [3] was inactive.

As for `CO[Si](CCCS)(OC)OC`, the outcome in assay [1], in assay [2] and in assay [3] was inactive.

Turning to `CCC1COC(=O)O1` (stereo not drawn), the result in assay [1], in assay [2] and in assay [3] was inactive.

With `CC(C)[N+](C)(CCOC(=O)C1c2ccccc2Oc2ccccc21)C(C)C`, the outcome in assay [1], in assay [2] and in assay [3] was inactive.

Consider `Cc1ccccc1CCO`, for which the result in assay [1], in assay [2] and in assay [3] was inactive.

The term AC50 denotes the concentration at which the activity in the assay is half-maximal. Regarding `Oc1c(Cl)cc(Cl)c(Cl)c1Cl`, the half-maximal activity concentration (AC50) in assay [1] was 17 µM (active) and 27.1 µM (active); in assay [2], 27 µM (active) and 21.1 µM (active); in assay [3], 35.5 µM (active) and 18.8 µM (active).

For `Cc1cc(C)n(CO)n1`, the result in assay [1], in assay [2] and in assay [3] was inactive.

On to `CC(C)OC(=O)c1ccccc1`, for which the outcome in assay [1], in assay [2] and in assay [3] was inactive.

As for `Cc1c(C(=O)c2c[nH]n(C)c2=O)ccc(S(C)(=O)=O)c1C1=NOCC1`, the outcome in assay [1], in assay [2] and in assay [3] was inactive.

For `CC1CC(=O)CC(C)(C)C1` (stereo not drawn), the result in assay [1], in assay [2] and in assay [3] was inactive.

As to `Nc1ccc(C(=O)O)cc1`, the outcome in assay [1], in assay [2], in assay [3], in assay [5], in assay [6] and in assay [7] was inactive.

Take `O=C(OCCc1ccccc1)c1ccccc1`: the outcome in assay [1], in assay [2] and in assay [3] was inactive.

For the compound `CCCCC(=O)O`, the outcome in assay [1], in assay [2], in assay [4] and in assay [3] was inactive.

For `CC1=C(O)C(=O)C(C)O1` (stereo not drawn), the outcome in assay [2], in assay [4] and in assay [3] was inactive.

`CC(CC=O)CC(C)(C)C` (stereo not drawn): the outcome in assay [1] and in assay [3] was inactive.

Take `CCN1CN(CC)CN(CC)C1`: the call in assay [8] was inactive.

Take `CC1=CCC2CC1C2(C)C` (stereo not drawn): in assay [8], the compound was called inactive.

On to `CCOC(=O)c1ccc(C)cc1`, for which the result in assay [1] and in assay [3] was inactive.

In the case of `C/C=C/C=C/CCCCCCCO`, the call in assay [8] and in assay [2] was inactive.

Consider `CC(=O)OCCc1ccccc1`, for which the outcome in assay [8], in assay [2], in assay [4] and in assay [3] was inactive.

With `C=CCCCCCCCCC=O`, the result in assay [2] and in assay [4] was inactive.

In the case of `CCCC(C)C(=O)OCC` (stereo not drawn), the outcome in assay [1] and in assay [3] was inactive.

Regarding `N#Cc1ccc(C2CCCc3cncn32)cc1` (stereo not drawn), the result in assay [2], in assay [4] and in assay [3] was inactive.

For `C[Si]1(C)O[Si](C)(C)O[Si](C)(C)O[Si](C)(C)O[Si](C)(C)O1`, the result in assay [4] and in assay [3] was inactive.

Regarding `CCCCC(CC)COC(=O)/C=C/c1ccc(OC)cc1` (stereo not drawn), the compound was classed as inactive in assay [8].

For the compound `NNS(=O)(=O)c1ccc(Oc2ccc(S(=O)(=O)NN)cc2)cc1`, the result in assay [2], in assay [4] and in assay [3] was inactive.

For the compound `CC1=NN(c2ccc(S(=O)(=O)O)cc2)C(=O)C1N=Nc1ccccc1` (stereo not drawn), the compound was classed as inactive in assay [8] and in assay [3].

For `COCC(=O)O`, the call in assay [4] and in assay [3] was inactive.

With `CO[Si](C)(C)OC`, the compound was called inactive in assay [8], in assay [2], in assay [4] and in assay [3].

As for `CCOC(=O)c1ccccc1C`, the call in assay [8], in assay [2], in assay [4] and in assay [3] was inactive.

Turning to `CCCCCC(=O)OCC`, the outcome in assay [2] was inactive.

For `CCCCCCCCCCCC(C)=O`, the result in assay [4] and in assay [3] was inactive.

On to `CCCCc1ccc(Cl)cc1`, for which the outcome in assay [1] and in assay [3] was inactive.

On to `Nc1ccnc(=O)[nH]1`, for which the call in assay [8], in assay [4] and in assay [3] was inactive.

In the case of `CCCCCC[C@@H](O)C/C=C\CCCCCCCC(=O)OCC(O)CO` (stereo partly drawn), the result in assay [1] and in assay [3] was inactive.

`CC(Cl)COP(=O)(OCC(C)Cl)OCC(C)Cl` (stereo not drawn): in assay [2], the result was inactive.

Consider `c1ccc2cnccc2c1`, for which the result in assay [3] was inactive.

For the compound `O=C(O)CC(C(=O)O)S(=O)(=O)O` (stereo not drawn), the outcome in assay [3] was inactive.

On to `O=C(C=Cc1ccccc1)OCCc1ccccc1`, for which the outcome in assay [1], in assay [4] and in assay [3] was inactive.

With `COC(=O)c1ccccc1C`, the result in assay [1], in assay [4] and in assay [3] was inactive.

For `Nc1ccc(C(=O)OCCCOC(=O)c2ccc(N)cc2)cc1`, the compound was classed as inactive in assay [8], in assay [2] and in assay [4].

`CC1=CC=C(C(C)C)CC1`: the result in assay [2] was inactive.

In the case of `CC(C)COC(=O)CC(C(=O)OCC(C)C)S(=O)(=O)O` (stereo not drawn), the outcome in assay [8], in assay [2] and in assay [3] was inactive.

Consider `CC(C)CC(=O)OCc1ccccc1`, for which the outcome in assay [2] and in assay [3] was inactive.

`CCCCCCCCCC(C)=O`: the outcome in assay [2] was inactive.

On to `CCCC(CC)c1ccccc1` (stereo not drawn), for which the compound was classed as inactive in assay [8].

In the case of `CCc1occc(=O)c1O`, the compound was called inactive in assay [4].

On to `CC(C)CCCCCOC(=O)CS`, for which the result in assay [2] and in assay [4] was inactive.
